# Measurements taken from ChEMBL document CHEMBL2218924, “A broad activity screen in support of a chemogenomic map for kinase signalling research and drug discovery” (Biochem J, 2013).
# Assays:
# [1] = target: T1, Serine/threonine-protein kinase 17A (Homo sapiens) (UniProt Q9UEE5); conditions: at 10 µM
# T1 sequence (whole entry): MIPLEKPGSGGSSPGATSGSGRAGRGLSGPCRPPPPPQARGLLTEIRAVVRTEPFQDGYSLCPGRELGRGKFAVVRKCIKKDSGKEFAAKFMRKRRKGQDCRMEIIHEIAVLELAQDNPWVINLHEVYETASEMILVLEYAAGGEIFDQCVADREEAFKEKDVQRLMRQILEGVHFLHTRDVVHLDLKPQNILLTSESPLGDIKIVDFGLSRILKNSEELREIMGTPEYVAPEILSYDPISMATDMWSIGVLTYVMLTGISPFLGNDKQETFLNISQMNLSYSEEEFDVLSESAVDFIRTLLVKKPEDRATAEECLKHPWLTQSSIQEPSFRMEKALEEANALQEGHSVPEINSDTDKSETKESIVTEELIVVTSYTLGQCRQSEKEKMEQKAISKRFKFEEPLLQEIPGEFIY
# [2] = target: T2, Dual specificity tyrosine-phosphorylation-regulated kinase 2 (Homo sapiens) (UniProt Q92630); conditions: at 1 µM
# T2 sequence (whole entry): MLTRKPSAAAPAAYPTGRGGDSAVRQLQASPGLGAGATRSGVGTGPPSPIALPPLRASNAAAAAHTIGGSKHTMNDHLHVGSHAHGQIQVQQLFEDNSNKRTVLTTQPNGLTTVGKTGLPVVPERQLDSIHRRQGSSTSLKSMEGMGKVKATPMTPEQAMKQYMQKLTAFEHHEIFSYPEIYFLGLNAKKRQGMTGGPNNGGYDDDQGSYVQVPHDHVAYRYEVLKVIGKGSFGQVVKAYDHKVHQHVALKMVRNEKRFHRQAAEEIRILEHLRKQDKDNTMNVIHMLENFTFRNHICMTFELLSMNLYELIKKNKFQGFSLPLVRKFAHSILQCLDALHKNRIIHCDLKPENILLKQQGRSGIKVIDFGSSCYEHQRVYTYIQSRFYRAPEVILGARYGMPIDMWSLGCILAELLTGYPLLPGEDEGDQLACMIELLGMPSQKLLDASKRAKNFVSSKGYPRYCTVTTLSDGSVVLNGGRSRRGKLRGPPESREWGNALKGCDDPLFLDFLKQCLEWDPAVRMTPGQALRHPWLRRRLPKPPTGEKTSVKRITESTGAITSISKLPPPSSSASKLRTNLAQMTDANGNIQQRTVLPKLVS
# [3] = target: T2, Dual specificity tyrosine-phosphorylation-regulated kinase 2 (Homo sapiens); conditions: at 10 µM
# [4] = target: T3, Ephrin type-A receptor 1 (Homo sapiens) (UniProt P21709); conditions: at 1 µM
# T3 sequence (whole entry): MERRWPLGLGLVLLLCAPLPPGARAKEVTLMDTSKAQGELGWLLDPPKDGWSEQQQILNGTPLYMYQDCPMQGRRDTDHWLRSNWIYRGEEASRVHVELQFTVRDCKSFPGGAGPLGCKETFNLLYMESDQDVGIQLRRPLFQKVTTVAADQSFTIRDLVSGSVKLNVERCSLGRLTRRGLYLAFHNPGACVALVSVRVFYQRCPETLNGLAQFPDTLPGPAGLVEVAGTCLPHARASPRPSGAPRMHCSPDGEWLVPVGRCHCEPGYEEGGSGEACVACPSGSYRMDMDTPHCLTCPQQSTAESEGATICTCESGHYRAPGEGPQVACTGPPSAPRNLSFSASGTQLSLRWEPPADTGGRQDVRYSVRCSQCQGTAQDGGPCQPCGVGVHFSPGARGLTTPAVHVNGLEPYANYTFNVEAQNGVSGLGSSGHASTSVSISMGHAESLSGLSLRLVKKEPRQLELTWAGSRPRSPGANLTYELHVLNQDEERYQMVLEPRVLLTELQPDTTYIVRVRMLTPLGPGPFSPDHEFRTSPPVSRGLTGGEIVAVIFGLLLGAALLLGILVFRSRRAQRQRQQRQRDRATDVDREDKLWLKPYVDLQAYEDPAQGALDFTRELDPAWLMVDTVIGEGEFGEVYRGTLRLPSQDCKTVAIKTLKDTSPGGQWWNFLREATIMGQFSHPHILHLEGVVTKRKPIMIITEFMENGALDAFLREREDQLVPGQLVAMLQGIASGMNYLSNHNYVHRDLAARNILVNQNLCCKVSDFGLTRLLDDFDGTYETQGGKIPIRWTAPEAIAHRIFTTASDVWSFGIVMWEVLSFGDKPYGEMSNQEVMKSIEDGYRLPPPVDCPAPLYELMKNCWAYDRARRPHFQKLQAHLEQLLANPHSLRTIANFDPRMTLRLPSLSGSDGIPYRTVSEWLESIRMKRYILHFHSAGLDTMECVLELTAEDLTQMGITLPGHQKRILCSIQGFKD
# [5] = target: T3, Ephrin type-A receptor 1 (Homo sapiens); conditions: at 10 µM
# [6] = target: Ephrin type-A receptor 2 (Homo sapiens) (UniProt P29317); conditions: at 10 µM
# [7] = target: T4, Ephrin type-A receptor 3 (Homo sapiens) (UniProt P29320); conditions: at 1 µM
# T4 sequence (whole entry): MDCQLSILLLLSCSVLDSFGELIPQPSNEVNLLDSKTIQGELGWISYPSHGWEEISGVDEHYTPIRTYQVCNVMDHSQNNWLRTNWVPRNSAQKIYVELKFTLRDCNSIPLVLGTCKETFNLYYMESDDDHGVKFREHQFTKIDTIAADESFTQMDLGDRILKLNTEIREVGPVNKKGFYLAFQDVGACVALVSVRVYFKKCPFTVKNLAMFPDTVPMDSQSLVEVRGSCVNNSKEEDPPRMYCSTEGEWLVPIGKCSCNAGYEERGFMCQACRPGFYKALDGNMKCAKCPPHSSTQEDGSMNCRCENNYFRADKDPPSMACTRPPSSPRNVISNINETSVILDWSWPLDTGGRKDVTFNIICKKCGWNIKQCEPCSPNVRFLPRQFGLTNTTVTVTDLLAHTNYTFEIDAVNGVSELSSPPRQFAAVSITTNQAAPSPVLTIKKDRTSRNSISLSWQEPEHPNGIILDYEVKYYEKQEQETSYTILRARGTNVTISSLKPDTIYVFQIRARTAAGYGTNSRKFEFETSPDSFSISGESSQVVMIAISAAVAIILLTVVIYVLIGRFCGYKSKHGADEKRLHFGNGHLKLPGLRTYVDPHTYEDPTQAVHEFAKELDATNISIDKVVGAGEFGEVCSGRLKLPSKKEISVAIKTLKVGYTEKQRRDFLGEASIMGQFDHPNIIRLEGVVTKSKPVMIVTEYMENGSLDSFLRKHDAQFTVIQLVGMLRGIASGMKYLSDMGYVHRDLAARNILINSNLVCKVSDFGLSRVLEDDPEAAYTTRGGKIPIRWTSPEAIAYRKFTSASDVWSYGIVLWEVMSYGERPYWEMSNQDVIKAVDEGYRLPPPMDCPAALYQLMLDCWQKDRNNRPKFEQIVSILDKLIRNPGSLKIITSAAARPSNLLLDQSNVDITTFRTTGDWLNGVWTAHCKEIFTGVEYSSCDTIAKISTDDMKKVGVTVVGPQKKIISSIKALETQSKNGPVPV
# [8] = target: Epidermal growth factor receptor (Homo sapiens) (UniProt P00533); conditions: at 10 µM
# [9] = target: Ephrin type-A receptor 2 (Homo sapiens) (UniProt P29317); conditions: at 1 µM
# [10] = target: Epidermal growth factor receptor (Homo sapiens) (UniProt P00533); conditions: at 1 µM
# Epidermal growth factor receptor (Homo sapiens), sequence (P00533 whole entry): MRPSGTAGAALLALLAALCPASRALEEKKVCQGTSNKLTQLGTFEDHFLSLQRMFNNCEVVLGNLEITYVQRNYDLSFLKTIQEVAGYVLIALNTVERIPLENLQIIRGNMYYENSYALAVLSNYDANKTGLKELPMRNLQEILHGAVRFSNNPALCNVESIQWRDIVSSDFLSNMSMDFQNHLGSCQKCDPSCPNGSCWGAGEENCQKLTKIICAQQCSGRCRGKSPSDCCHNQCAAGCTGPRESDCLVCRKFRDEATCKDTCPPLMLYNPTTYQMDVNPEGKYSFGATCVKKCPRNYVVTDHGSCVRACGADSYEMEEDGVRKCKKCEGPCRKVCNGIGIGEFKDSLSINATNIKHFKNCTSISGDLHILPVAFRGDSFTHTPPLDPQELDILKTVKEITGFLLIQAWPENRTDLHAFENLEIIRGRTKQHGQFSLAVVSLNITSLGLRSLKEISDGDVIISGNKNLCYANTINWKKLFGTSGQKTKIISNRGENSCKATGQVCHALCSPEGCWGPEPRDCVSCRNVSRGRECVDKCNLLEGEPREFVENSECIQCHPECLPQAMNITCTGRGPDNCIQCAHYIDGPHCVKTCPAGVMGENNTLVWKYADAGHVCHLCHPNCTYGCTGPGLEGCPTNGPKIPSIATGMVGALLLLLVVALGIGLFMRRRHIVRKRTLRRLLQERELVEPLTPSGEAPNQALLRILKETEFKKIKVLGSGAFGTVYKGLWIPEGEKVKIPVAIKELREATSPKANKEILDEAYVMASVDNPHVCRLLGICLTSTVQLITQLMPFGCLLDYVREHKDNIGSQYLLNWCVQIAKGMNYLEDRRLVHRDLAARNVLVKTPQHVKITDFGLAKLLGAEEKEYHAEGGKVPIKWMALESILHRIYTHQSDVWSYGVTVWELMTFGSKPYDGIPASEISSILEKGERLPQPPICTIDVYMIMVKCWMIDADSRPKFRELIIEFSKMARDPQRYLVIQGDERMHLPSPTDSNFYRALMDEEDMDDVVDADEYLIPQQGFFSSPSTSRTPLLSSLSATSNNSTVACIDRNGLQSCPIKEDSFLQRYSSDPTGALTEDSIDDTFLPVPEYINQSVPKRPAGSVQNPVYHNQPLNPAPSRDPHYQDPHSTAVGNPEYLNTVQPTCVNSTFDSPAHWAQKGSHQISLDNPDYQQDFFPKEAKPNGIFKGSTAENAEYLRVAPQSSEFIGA
# Ephrin type-A receptor 2 (Homo sapiens), sequence (P29317 whole entry): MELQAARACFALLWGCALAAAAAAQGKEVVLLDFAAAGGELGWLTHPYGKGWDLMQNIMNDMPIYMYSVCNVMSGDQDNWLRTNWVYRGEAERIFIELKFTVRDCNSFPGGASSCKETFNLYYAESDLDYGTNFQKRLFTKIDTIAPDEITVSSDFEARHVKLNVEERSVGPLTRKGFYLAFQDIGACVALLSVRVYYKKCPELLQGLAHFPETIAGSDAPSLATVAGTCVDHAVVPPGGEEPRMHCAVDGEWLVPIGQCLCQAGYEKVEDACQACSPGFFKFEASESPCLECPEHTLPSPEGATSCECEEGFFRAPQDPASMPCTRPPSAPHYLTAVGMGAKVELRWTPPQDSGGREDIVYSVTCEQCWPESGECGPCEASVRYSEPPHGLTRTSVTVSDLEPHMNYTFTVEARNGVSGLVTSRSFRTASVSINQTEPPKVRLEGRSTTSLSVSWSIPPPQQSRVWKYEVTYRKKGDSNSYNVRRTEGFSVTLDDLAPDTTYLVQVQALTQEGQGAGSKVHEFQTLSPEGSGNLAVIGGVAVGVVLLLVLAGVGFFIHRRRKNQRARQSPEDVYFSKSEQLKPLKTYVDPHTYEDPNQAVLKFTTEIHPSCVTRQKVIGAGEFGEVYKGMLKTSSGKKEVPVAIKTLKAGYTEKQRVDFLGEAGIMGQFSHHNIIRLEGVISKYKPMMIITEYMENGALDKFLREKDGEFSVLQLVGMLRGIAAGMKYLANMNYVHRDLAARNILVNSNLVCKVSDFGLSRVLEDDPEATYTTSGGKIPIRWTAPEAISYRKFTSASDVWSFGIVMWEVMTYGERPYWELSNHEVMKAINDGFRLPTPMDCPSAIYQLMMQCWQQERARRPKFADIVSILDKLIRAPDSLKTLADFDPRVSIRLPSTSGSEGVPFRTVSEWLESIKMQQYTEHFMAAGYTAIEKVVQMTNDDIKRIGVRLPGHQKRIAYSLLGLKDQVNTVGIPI
compound,measurement,setting,value
CCN(CC)CCNC(=O)c1c(C)[nH]c(/C=C2\C(=O)Nc3ccc(Cl)cc32)c1C,residual activity,[1],2%
same,residual activity,[2],78%
same,residual activity,[3],37%
same,residual activity,[4],82%
same,residual activity,[5],37%
same,residual activity,[6],73%
N#Cc1c(NC(=O)c2cccc3ccccc23)sc2c1CCCC2,residual activity,[1],134%
Nc1ncnc2c1cnn2-c1ccccc1,residual activity,[1],68%
same,residual activity,[2],85%
same,residual activity,[3],44%
same,residual activity,[4],85%
same,residual activity,[5],88%
same,residual activity,[7],100%
O=C(Nc1nc2ccccc2n1CCN1CCOCC1)c1cccc([N+](=O)[O-])c1,residual activity,[1],53%
same,residual activity,[2],102%
same,residual activity,[3],88%
same,residual activity,[4],80%
same,residual activity,[5],123%
same,residual activity,[7],104%
Nc1nccc(-c2c(-c3ccc(F)cc3)ncn2C2CCNCC2)n1,residual activity,[1],21%
same,residual activity,[2],83%
same,residual activity,[3],40%
same,residual activity,[8],84%
same,residual activity,[4],119%
same,residual activity,[5],45%
N#C/C(=C1/Nc2ccccc2S1)c1ccnc(NCCc2cccnc2)n1,residual activity,[1],37%
same,residual activity,[2],19%
same,residual activity,[3],2%
COc1ccc(-c2cnc3c(-c4ccsc4)cnn3c2)cc1,residual activity,[1],98%
same,residual activity,[2],100%
same,residual activity,[3],94%
Cn1c2ccccc2c2c3c(c4c5ccccc5n(CCC#N)c4c21)CNC3=O,residual activity,[1],36%
same,residual activity,[2],76%
same,residual activity,[3],66%
c1ccc(-c2cnc(Nc3ccc(OCCN4CCCC4)cc3)s2)cc1,residual activity,[1],4%
same,residual activity,[3],62%
same,residual activity,[4],77%
same,residual activity,[5],60%
same,residual activity,[7],104%
Nc1ncnc2c1c(-c1ccc(Oc3ccccc3)cc1)cn2C1CCCC1,residual activity,[1],104%
same,residual activity,[2],91%
same,residual activity,[3],82%
same,residual activity,[4],72%
same,residual activity,[5],18%
same,residual activity,[9],100%
same,residual activity,[6],55%
same,residual activity,[7],101%
O=C1C(Cl)=C(N2C(=O)CCC2=O)C(=O)c2ccccc21,residual activity,[1],82%
same,residual activity,[2],100%
same,residual activity,[3],92%
same,residual activity,[5],84%
same,residual activity,[9],93%
same,residual activity,[7],85%
O=C1Cc2c([nH]c3ccc([N+](=O)[O-])cc23)-c2ccccc2N1,residual activity,[1],7%
same,residual activity,[2],54%
same,residual activity,[3],71%
same,residual activity,[4],109%
same,residual activity,[5],103%
O=C1Cc2c([nH]c3ccc(Br)cc23)-c2ccccc2N1,residual activity,[1],39%
same,residual activity,[2],92%
same,residual activity,[3],45%
same,residual activity,[4],91%
same,residual activity,[5],78%
same,residual activity,[7],83%
O=c1cc(N2CCNCC2)oc2c(-c3ccccc3)cccc12,residual activity,[1],66%
same,residual activity,[2],87%
same,residual activity,[3],94%
same,residual activity,[4],91%
same,residual activity,[5],100%
same,residual activity,[9],99%
same,residual activity,[6],97%
same,residual activity,[7],91%
O=C(c1cc2cc(O)ccc2[nH]1)c1cc2cc(O)ccc2[nH]1,residual activity,[1],2%
same,residual activity,[2],81%
same,residual activity,[3],47%
same,residual activity,[4],83%
same,residual activity,[5],47%
O=C1NC(=O)c2c1c1c3ccccc3[nH]c1n1cncc21,residual activity,[1],6%
same,residual activity,[2],68%
same,residual activity,[3],57%
same,residual activity,[4],74%
same,residual activity,[5],50%
same,residual activity,[9],87%
same,residual activity,[6],86%
same,residual activity,[7],91%
COc1cc2nccc(Oc3ccc(NC(=S)NC(=O)c4ccccc4C)cc3)c2cc1OC,residual activity,[1],92%
same,residual activity,[3],91%
same,residual activity,[4],46%
same,residual activity,[5],24%
same,residual activity,[9],91%
same,residual activity,[6],55%
same,residual activity,[7],98%
COc1cc2ncnc(Nc3cccc(Cl)c3)c2cc1OC,residual activity,[1],48%
same,residual activity,[10],-5%
same,residual activity,[8],-3%
same,residual activity,[4],42%
same,residual activity,[5],7%
same,residual activity,[9],89%
same,residual activity,[6],37%
Nc1ncnc2[nH]nc(Nc3ccc(F)cc3)c12,residual activity,[1],16%
same,residual activity,[2],79%
same,residual activity,[3],30%
same,residual activity,[4],43%
same,residual activity,[6],50%
NC(=O)c1ccc(-c2nc(-c3ccc4c(c3)OCCO4)c(-c3ccccn3)[nH]2)cc1,residual activity,[7],100%
CCOC(=O)c1c(C)[nH]c(/C=C2\C(=O)Nc3ccccc32)c1C,residual activity,[1],75%
same,residual activity,[4],83%
same,residual activity,[5],118%
O=C(NC(NC(=S)Nc1ccc(F)c([N+](=O)[O-])c1)C(Cl)(Cl)Cl)C(c1ccccc1)c1ccccc1 (configuration not stated),residual activity,[2],98%
same,residual activity,[3],100%
same,residual activity,[4],104%
same,residual activity,[5],92%
O=C(c1ccccc1)c1ccc(N2CCOCC2)cc1O,residual activity,[2],100%
same,residual activity,[3],93%
same,residual activity,[4],88%
same,residual activity,[5],95%
same,residual activity,[9],99%
same,residual activity,[6],95%
COc1ccc(Cl)cc1NC(=O)Nc1cc(C)nc2ccccc12,residual activity,[1],58%
same,residual activity,[4],89%
same,residual activity,[5],89%
O=S(=O)(c1cccc2cnccc12)N1CCCNCC1,residual activity,[4],100%
O=C1NC(=O)C(c2cn(CCCO)c3ncccc23)=C1c1cnccn1,residual activity,[1],67%
same,residual activity,[7],97%
COc1ccc2c(c1)c(C1=C(c3c[nH]c4ccccc34)C(=O)NC1=O)cn2CCCN(C)C,residual activity,[1],27%
same,residual activity,[4],71%
same,residual activity,[5],42%
same,residual activity,[9],104%
same,residual activity,[6],33%
same,residual activity,[7],106%
CCCCc1c(-c2ccc(OC)cc2)[nH]c2nccnc12,residual activity,[1],80%
same,residual activity,[4],29%
same,residual activity,[5],3%
same,residual activity,[9],87%
same,residual activity,[6],82%
same,residual activity,[7],74%
COc1ccc(COc2ccc(Cc3cnc(N)nc3N)cc2OC)cc1,residual activity,[1],112%
same,residual activity,[10],112%
same,residual activity,[8],114%
same,residual activity,[5],77%
same,residual activity,[7],108%
CC(C)N(CCC(=O)c1ccc2ccccc2c1)Cc1ccccc1,residual activity,[4],75%
same,residual activity,[5],85%
NC(=O)Nc1sc(-c2ccc(F)cc2)cc1C(N)=O,residual activity,[1],39%
same,residual activity,[4],9%
same,residual activity,[5],6%
same,residual activity,[9],32%
same,residual activity,[6],4%
same,residual activity,[7],80%
O=C1Nc2ccccc2/C1=C\c1c(Cl)[nH]c2ccccc12,residual activity,[1],85%
same,residual activity,[4],87%
same,residual activity,[5],72%
